From PubChem BioAssay (NCATS)
Records with an inconclusive call do not appear. The source made the active and inactive calls. Calls come from the whole dose curve; as a rule, active = well fitted curve in the direction sought with a large enough effect in the repeat runs; inconclusive = weak or mixed curves; inactive = no such curve, though single readings can be large; an effect the other way counts as inactive or inconclusive.

Experiments:
[1] = target: Cytochrome P450 2D6 (Homo sapiens) (UniProt P10635); test: Cytochrome P450 family 2 subfamily D member 6 (CYP2D6) small molecule antagonists: luciferase biochemical (cell-free) qHTS assay (AID 1645840); note: nearly all actives have a fitted effect of over 55% in size; note: potency is the fitted concentration of half-maximal effect
Sequence of Cytochrome P450 2D6 (Homo sapiens) (P10635 whole entry, looked up): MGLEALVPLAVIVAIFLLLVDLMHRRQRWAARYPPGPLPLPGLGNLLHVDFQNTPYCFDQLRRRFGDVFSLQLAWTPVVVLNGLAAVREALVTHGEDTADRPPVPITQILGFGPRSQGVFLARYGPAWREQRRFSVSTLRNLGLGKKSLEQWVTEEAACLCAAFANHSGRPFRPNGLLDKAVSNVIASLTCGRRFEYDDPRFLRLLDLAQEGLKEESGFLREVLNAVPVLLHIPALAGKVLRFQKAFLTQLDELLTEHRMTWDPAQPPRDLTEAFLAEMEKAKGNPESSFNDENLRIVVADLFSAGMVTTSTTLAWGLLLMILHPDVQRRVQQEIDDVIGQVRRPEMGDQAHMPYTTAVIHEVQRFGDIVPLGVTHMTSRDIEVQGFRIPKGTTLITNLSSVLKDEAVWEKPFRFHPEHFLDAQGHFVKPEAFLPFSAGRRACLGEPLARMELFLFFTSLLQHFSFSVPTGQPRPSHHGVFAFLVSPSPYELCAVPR
Procedure, shortened: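 P450-Glo CYP2D6 system: proluciferin substrate converted by enzyme to luciferin, read by luminescence proportional to activity. Enzyme-substrate mix with compound 10 min at room temperature, then NADPH regeneration 1 h before detection reagent.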

[2] = target: Cytochrome P450 3A4 (Homo sapiens) (UniProt P08684); test: Cytochrome P450 family 3 subfamily A member 4 (CYP3A4) small molecule antagonists: luciferase qHTS assay (AID 1645841); note: nearly all actives have a fitted effect of over 45% in size
Sequence of Cytochrome P450 3A4 (Homo sapiens) (P08684 whole entry, looked up): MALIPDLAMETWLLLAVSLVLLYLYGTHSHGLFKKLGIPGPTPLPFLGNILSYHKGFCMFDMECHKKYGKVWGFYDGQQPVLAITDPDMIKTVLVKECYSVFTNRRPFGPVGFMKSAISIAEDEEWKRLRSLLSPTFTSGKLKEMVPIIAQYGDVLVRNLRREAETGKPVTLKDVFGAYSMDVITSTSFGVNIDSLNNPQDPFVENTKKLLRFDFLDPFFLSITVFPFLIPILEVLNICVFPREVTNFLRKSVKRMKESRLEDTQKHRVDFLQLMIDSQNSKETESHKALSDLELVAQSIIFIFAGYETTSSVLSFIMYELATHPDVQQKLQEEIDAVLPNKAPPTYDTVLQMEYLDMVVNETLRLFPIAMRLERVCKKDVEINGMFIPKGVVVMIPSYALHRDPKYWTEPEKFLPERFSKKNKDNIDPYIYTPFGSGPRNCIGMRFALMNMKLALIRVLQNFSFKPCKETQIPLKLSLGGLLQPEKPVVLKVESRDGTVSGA
Procedure, shortened: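 P450-Glo CYP3A4 enzyme with proluciferin substrate was preincubated with DMSO-dissolved compounds for 10 min at room temperature. NADPH regeneration solution started a 1 h reaction. Detection reagent stopped it, and luminescence was read after 20 min.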

[3] = target: Cytochrome P450 2C9 (Homo sapiens) (UniProt P11712); test: Cytochrome P450 family 2 subfamily C member 9 (CYP2C9) small molecule antagonists: luciferase biochemical (cell-free) qHTS assay (AID 1645842); note: nearly all actives have a fitted effect of over 55% in size; note: potency is the fitted concentration of half-maximal effect
Sequence of Cytochrome P450 2C9 (Homo sapiens) (P11712 whole entry, looked up): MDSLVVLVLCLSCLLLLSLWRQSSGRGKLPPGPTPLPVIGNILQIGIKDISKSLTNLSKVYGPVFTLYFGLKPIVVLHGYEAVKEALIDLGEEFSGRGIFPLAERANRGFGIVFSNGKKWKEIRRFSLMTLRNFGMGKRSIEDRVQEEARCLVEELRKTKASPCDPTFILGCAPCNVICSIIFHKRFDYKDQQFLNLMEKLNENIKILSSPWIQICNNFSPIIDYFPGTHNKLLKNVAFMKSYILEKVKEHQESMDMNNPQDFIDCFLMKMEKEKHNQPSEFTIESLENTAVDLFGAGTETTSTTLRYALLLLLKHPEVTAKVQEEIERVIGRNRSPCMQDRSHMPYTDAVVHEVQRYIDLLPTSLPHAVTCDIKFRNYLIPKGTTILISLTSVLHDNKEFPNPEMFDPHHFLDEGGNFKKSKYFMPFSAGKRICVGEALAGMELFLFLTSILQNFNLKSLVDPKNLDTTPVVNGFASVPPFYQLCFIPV
Procedure, shortened: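 P450-Glo CYP2C9 system: proluciferin substrate with enzyme in mix containing 0.4% BSA, 10 min at room temperature, then NADPH regeneration solution added and incubated 1 h at 37C. Detection reagent stopped reaction; luminescence read after 20 min as RLU.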

Compound | Potency [1] | Potency [2] | Potency [3]
Cc1cc(C)cc(NC(=O)Cn2c(=O)n(-c3ccc(C)c(C)c3)c(=O)c3oc4ccccc4c32)c1 | 0.425 µM (active) | – | –
CC1(C#N)CCN(c2c(C(=O)N3CCN(C(=O)N4CCCC4)CC3)cnc3c(F)cc(F)cc23)CC1 | inactive | – | –
CCOC(=O)c1ccc(N2C(=O)c3n[nH]c(-c4ccco4)c3C2c2ccc(C)cc2)cc1 (centres undefined) | inactive | – | –
COc1ccc2cc(Br)ccc2c1 | inactive | – | –
COc1ccc(C(=O)NC(c2ccc(Cl)cc2)c2cc(Cl)c3cccnc3c2O)cc1 (centres undefined) | inactive | – | –
O=C(CC1N=C2c3ccccc3N=C(SCc3ccc(Cl)cc3)N2C1=O)NCCc1ccccc1 (centres undefined) | 2.13 µM (active) | – | –
CCC(=O)N1CCc2cc(S(=O)(=O)NC(Cc3ccccc3)C(=O)NCc3cccc(OC)c3)ccc21 (centres undefined) | 12 µM (active) | – | –
CN[C@H](CC(C)C)C(=O)N[C@H]1C(=O)N[C@@H](CC(N)=O)C(=O)N[C@H]2C(=O)N[C@H]3C(=O)N[C@H](C(=O)N[C@H](C(=O)O)c4cc(O)cc(O)c4-c4cc3ccc4O)[C@H](O)c3ccc(c(Cl)c3)Oc3cc2cc(c3O[C@@H]2OC(CO)[C@@H](O)[C@H](O)[C@@H]2O[C@H]2C[C@](C)(N)[C@H](O)[C@H](C)O2)Oc2ccc(cc2Cl)[C@H]1O (some centres undefined) | inactive | inactive | –
CCc1ccc(CN(Cc2ccco2)C(=O)COc2ccccc2Cl)cc1 | 7.56 µM (active) | – | –
c1ccc(Cn2c(-c3ccc(OC[C@H](C4CCNCC4)n4c(-c5ccccc5)nc5ccccc54)cc3)nc3ccccc32)cc1 | 12 µM (active) | – | –
OC[C@H]1O[C@@H]2O[C@H]3[C@H](O)[C@@H](O)[C@@H](O[C@H]4[C@H](O)[C@@H](O)[C@@H](O[C@H]5[C@H](O)[C@@H](O)[C@@H](O[C@H]6[C@H](O)[C@@H](O)[C@@H](O[C@H]7[C@H](O)[C@@H](O)[C@@H](O[C@H]1[C@H](O)[C@@H]2O)O[C@@H]7CO)O[C@@H]6CO)O[C@@H]5CO)O[C@@H]4CO)O[C@@H]3CO | inactive | inactive | inactive
CCNC(=O)N1CCN(C(=O)c2cnc3cc(OC)ccc3c2N2CCC(C)(C#N)CC2)CC1 | inactive | – | –
CCOC(=O)c1csc(-n2nc(-c3ccc(F)c(F)c3)c(Cc3ccc(S(N)(=O)=O)cc3)c2N)n1 | inactive | – | –
C[S+](=O)([O-])Nc1ccc(-c2ccc3nc(-c4ccc(OC(F)(F)F)cc4)[nH]c3c2)cc1 | inactive | inactive | –
Nc1ccn(C2O[C@H](CO)[C@@H](O)[C@@H]2O)c(=O)n1 (some centres undefined) | inactive | – | –
Cc1cccc(NC(=O)Cn2cc(C(=O)c3ccco3)c3ccccc32)c1C | 6.01 µM (active) | – | 3.01 µM (active)
COc1ccc(CN(C2CCCCC2)[S+](=O)([O-])c2ccc(C)cc2)cc1OC | inactive | – | 3.79 µM (active)
Cc1ccc2nc(NC(=O)CSc3nccn3Cc3ccccc3)sc2c1 | 8.49 µM (active) | – | 9.52 µM (active)
NC(=O)c1ccc(Cc2c(-c3cccc(-c4ccccc4)c3)[nH]n(-c3nc(C(=O)O)cs3)c2=O)cc1 | 23.9 µM (active) | – | 26.8 µM (active)
COc1ccc(-c2nc(SCC(=O)Nc3ccc4c(c3)OCO4)c(-c3ccccc3)[nH]2)cc1 | 6.01 µM (active) | – | 1.2 µM (active)
Cc1cc(Cl)ccc1NC(=O)CCCn1nc(C)c2c(C)n(-c3ccccc3)nc2c1=O | inactive | – | 13.5 µM (active)
COC(=O)c1cnc(N2CCN(c3ccc(OC)cc3)CC2)c2ccccc12 | inactive | – | 2.13 µM (active)
COc1ccc(CNC(=O)Cn2c(SCC(=O)Nc3ccc(C)c(C)c3)nc3ccccc32)cc1 | inactive | – | 2.39 µM (active)
COc1ccccc1OCCn1c(NC(=O)c2ccccc2Cl)nc2ccccc21 | inactive | – | 3.79 µM (active)
O=C(CC1N=C2c3ccccc3N=C(SCc3ccc(F)cc3)N2C1=O)NC1CCCCC1 (centres undefined) | 3.01 µM (active) | – | 2.68 µM (active)
CC1=C(C(=O)Nc2ccc(CN)cc2)C(c2ccccc2Cl)N=C(Nc2nc3ccccc3o2)N1 (centres undefined) | 15.1 µM (active) | – | 10.7 µM (active)
CC1=C(C(=O)Nc2ccccc2C)C(c2cccnc2)n2nc(SCc3ccccc3)nc2N1 (centres undefined) | inactive | – | 2.39 µM (active)
COc1ccc(C(Nc2ccccn2)c2ccc3ccc(C)nc3c2O)cc1C (centres undefined) | 21.3 µM (active) | – | 2.68 µM (active)
O=C(NCc1ccco1)c1ccc2c(c1)N(Cc1cccc(Cl)c1)C(=O)c1ccccc1S2=O (centres undefined) | 1.2 µM (active) | – | 1.34 µM (active)
NC(=O)C(c1ccccc1)(c1ccccc1)[C@H]1CCN(CCc2ccc3c(c2)CCO3)C1 | 0.0425 µM (active) | – | 8.49 µM (active)
